# Assay results as given in ChEMBL document CHEMBL1157539, “Thousands of chemical starting points for antimalarial lead identification” (Nature, 2010).
# Test system: HepG2
# Assay: GSK_TCMDC: Percent inhibition of human HepG2 cell line. Test compounds present at 10uM.
# Format: functional
row,Structure (SMILES),Inhibition [%]
1,Cl.c1ccc2c(NCCCCCCCNc3ccnc4ccccc34)ccnc2c1,91
2,Br.CN(CCON1C(=N)N=C(N)NC1(C)C)c1ccccc1,64
3,NS(=O)(=O)c1cccc(-c2ccc3nccc(-c4cccc(S(N)(=O)=O)c4)c3c2)c1,40
4,COc1ccc2nccc(NCC3(O)CCC(NCc4ccc5c(n4)NC(=O)CS5)CC3)c2n1.Cl (stereo not given),16
5,CC(C)(C)c1nn(-c2ccccc2)c2[nH]c(=O)c(CNCc3ccc4c(c3)OCO4)cc12,1
6,Oc1ccc2[nH]c(-c3ccc(OC(F)(F)F)cc3)nc2c1CNC1CCCC1,32
7,O=C(CCOc1ccccc1)NCC1CCCO1 (stereo not given),0
8,CC(=O)N(C)/N=C/[C@H](CCc1ccccc1)NC(=O)[C@H](CC(C)C)NC(=O)c1cccc(OCCN2CCOCC2)c1,5
9,Cc1ccc(NC(=O)c2cc(S(=O)(=O)NC(C)(C)C)ccc2C)nc1,0
10,CCSc1nc2sc3c(c2c(=O)n1-c1ccccc1)CCN(C)C3,16
11,Cc1cc2ncn(-c3nccc(NCc4ccc(F)c(C)c4)n3)c2cc1C.O=C(O)C(F)(F)F,10
12,CCc1ccc(CN2CCCCC(NC(=O)c3cc(-c4ccccc4F)cs3)C2)cc1.O=C(O)C(F)(F)F (stereo not given),25
13,Br.CC1(C)NC(N)=NC(=N)N1OCc1cccs1,60
14,Cc1cccc2nc(-c3cccc(-c4ccc(NC(=O)Nc5ccc(Cl)cc5)cc4)c3)[nH]c12,63
15,COc1cc2c(cc1S(=O)(=O)c1ccc(NC(=O)c3cc4ccccc4s3)cc1)CCN(C)CC2,21
16,CN(C)CC(O)COc1ccc(Nc2ncc([N+](=O)[O-])c(Nc3ccccc3O)n2)cc1.O=C(O)C(F)(F)F (stereo not given),47
17,CCCC(CNCc1ccc(Cl)c(C(F)(F)F)c1)CNc1nc2cnccc2[nH]1.Cl (stereo not given),26
18,FC(F)(F)c1cccc2c(NN=Cc3ccccc3)ccnc12,10
19,COc1cc(-c2ccccc2)ccc1C(=O)Nc1ccc2c(c1)N(C)CCC2,15
20,O=C(Nc1ccccc1F)N(CCCn1ccnc1)Cc1csc(-c2ccc(CNCc3ccccc3)cc2)n1.O=C(O)C(F)(F)F,24

row,Structure (SMILES),Inhibition [%]
1,Cl.N=C(N)NN=Cc1c2ccccc2c(Cl)c2ccc(Cl)cc12,97
2,O=C(c1cc(-c2ccco2)n[nH]1)N1CCN(S(=O)(=O)c2ccc(Br)cc2)CC1,1
3,O=[N+]([O-])c1cccc(Nc2nccc(-c3cnn4ncccc34)n2)c1,33
4,CCc1ccc(-c2nc3cc(NC(=O)c4cc([N+](=O)[O-])cc([N+](=O)[O-])c4)ccc3o2)cc1,12
5,Cc1cc(NCCCCCCNc2cc(C)nc3c(C)cccc23)c2cccc(C)c2n1.Cl,23
6,O=C(O)C(F)(F)F.O=[N+]([O-])c1cccc(CNCC2CCN(Cc3ccc4ccccc4c3)CC2)c1,18
7,COc1c(C2CCN(CCCCNC(=O)c3noc(-c4ccc(C#N)cc4)n3)CC2)ccc2c1CCCC2,32
8,Cc1cccc2c(C(=O)NC3CCN(Cc4ccccc4)CC3)cc(-c3cccnc3)nc12,12
9,Cc1cc(N[C@@H](CC(C)C)C(=O)NCc2cccc(F)c2)nc(Nc2ccccc2)n1.O=C(O)C(F)(F)F,0
10,Clc1ccccc1OCc1ccccn1,2
11,CCNC[C@H]1CCCN1CCOc1ccc(-n2cnc3cc(-c4ccc(Cl)cc4)sc3c2=O)cc1OC.O=C(O)C(F)(F)F,53
12,COc1ccc(NC(=O)/C=C/c2ccccc2Cl)cc1OCCN1CCC(Cc2cc3ccccc3[nH]2)CC1.Cl,56
13,Cc1cc(C(=O)Nc2ccc3c(c2)CCN3C2CCN(Cc3cccc(F)c3F)C2)no1 (stereo not given),0
14,Cc1cccc(NC(=O)c2cnc(N3CCN(c4ccncc4)CC3)c(Cl)c2)c1.O=C(O)C(F)(F)F,36
15,CCCCN1CCN(c2cc(NS(=O)(=O)c3ccc(C(=O)Nc4ccc(C(F)(F)F)cc4)cc3)ccc2OC)CC1.O=C(O)C(F)(F)F,17
16,COc1cc2nc(N3CCC(CNC(=O)c4ccc(-c5ccc(C(F)(F)F)cc5)cc4)CC3)nc(N)c2cc1OC,94
17,CC(C)c1ccc(NC(=O)NCCCC2CCCN(CCCCCNC(=O)/C=C/c3ccc(Cl)c(Cl)c3)C2)cc1 (stereo not given),25
18,Cc1ccccc1C1CCN(C2CCC(NC(=O)/C=C/c3cccc(F)c3F)CC2)CC1 (stereo not given),57
19,Br.CC1(C)NC(N)=NC(=N)N1OCCSc1ccc(Cl)c(Cl)c1,65
20,O=C(Cc1c[nH]cn1)Nc1cccc(-c2ccc(-c3nc4ccccc4[nH]3)cc2)c1,7
